This is an account of results in PubChem BioAssay (Tox21).

Results filed as inconclusive are left out. Entries that show only a call come without a potency. The source made the active and inactive calls. Calls follow the shape of the dose curve; as a rule, active = well fitted cell-killing curve with a large enough effect in the repeat runs; inconclusive = weak or mixed curves, or effect the other way; inactive = no such curve, though single readings can be large or run the other way.
Potency is read from the fitted curve at half-maximal effect.

The experiment in a line: qHTS assay for small molecule activators of the heat shock response signaling pathway - cell viability counter screen (AID 743209). Also: nearly all actives have a fitted effect of over 50% in size. The following applies: HSE-bla HeLa viability, CellTiter-Glo luminescence, 5 h; series mostly up to 62.6 µM. Put shortly:
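Quantitative HTS format, Tox21 10K library. HeLa cells carrying an HSE-driven beta-lactamase reporter were treated 5 h at 37 C, then assessed for viability by CellTiter-Glo luminescence.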
In general terms: qHTS replaces the single test concentration by a dilution series.
For the compound `CC(=O)c1ccc2c(c1)[C@H](NC(=O)c1ccc(F)cc1)[C@@H](O)C(C)(C)O2`, the Potency entry is “inactive”.
The result for `CCOc1ccc2[nH]cc(C(=O)NCc3ccccc3)c(=O)c2n1` reads “inactive”; that for `N#Cc1cc2ccccc2c2ccccc12`, “inactive”; that for `CC(C)(Oc1ccc(Cl)cc1)C(=O)OCCCOC(=O)C(C)(C)Oc1ccc(Cl)cc1`, “inactive”.
As for `CCN(CC)C(C)CN1c2ccccc2Sc2ccccc21` (stereo not given), the Potency result was “inactive”.
The result for `Cc1ccc2c(ccc3ccccc32)c1` reads “inactive”; that for `CC(Cc1cccc(C(F)(F)F)c1)NCCOC(=O)c1ccccc1` (stereo not given), 23.7 µM (active).
The result for `CN1CCC(OC(c2ccccc2)c2ccccc2)CC1` reads “inactive”; that for `COc1ccc(C(C)=O)cc1`, “inactive”.
The result for `O=C1Nc2cc(Cl)ccc2Oc2ccccc21` reads “inactive”; that for `O=C1CCCCCO1`, “inactive”.
As to `CCCCC(CC)COCCCN` (stereo not given), the Potency entry was “inactive”.
Take `COC(Cc1ccccc1)OC`: the Potency entry is “inactive”.
The result for `CC(=O)c1c(C)c([N+](=O)[O-])c(C(C)(C)C)c([N+](=O)[O-])c1C` reads “inactive”; that for `CC1CCc2cc(F)cc3c(=O)c(C(=O)O)cn1c23` (stereo not given), “inactive”; that for `CN(C)CC[C@@H](c1ccc(Br)cc1)c1ccccn1`, “inactive”.
The result for `CCCC(=O)OCC` reads “inactive”; that for `Cc1cc(CC(=O)O)c(C)n1-c1ccc(Cl)cc1`, “inactive”.
In the case of `COc1ccc2[nH]c(S(=O)Cc3ncc(C)c(OC)c3C)nc2n1` (stereo not given), the Potency entry is “inactive”.
With `CCN(CC)CCOc1ccc2c(c1)C(=O)c1cc(OCCN(CC)CC)ccc1-2`, the Potency result is “inactive”.
The result for `CC(C)(C)c1cc(CO)cc(C(C)(C)C)c1O` reads “inactive”.
With `CC(C)CC=O`, the Potency entry was “inactive”.
The result for `COc1cc(C(C)(C)C)c(O)c(C(C)(C)C)c1` reads “inactive”; that for `Nc1ccc(C(=O)N2CC3CC(CN(Cc4ccccc4)C3)C2)cc1`, “inactive”.
The result for `O=S(=O)(O)c1ccc(O)c2ncccc12` reads “inactive”.
